Screening data from PubChem.
The list is not random: actives were taken first. Their share in the collection is about 3.2%.
GLP1R inv ag: GLP-1 receptor (human) inverse agonism; P43220; AID 624417; HEK293 GLP-1R CRE-luciferase, luminescence, 24 h; GLP-1R form is constitutively active; 1.6% of 410,000 active; Potency, µM (top dose mostly 38.3 µM), without a hit: top-dose activity change, negative = inhibition, most hits filed as inhibitors; further: on the % scale 0 is the no-effect control and ±100 the full control effect; nearly all actives have a fitted effect of over 55% in size
Target sequence (P43220 whole entry, looked up): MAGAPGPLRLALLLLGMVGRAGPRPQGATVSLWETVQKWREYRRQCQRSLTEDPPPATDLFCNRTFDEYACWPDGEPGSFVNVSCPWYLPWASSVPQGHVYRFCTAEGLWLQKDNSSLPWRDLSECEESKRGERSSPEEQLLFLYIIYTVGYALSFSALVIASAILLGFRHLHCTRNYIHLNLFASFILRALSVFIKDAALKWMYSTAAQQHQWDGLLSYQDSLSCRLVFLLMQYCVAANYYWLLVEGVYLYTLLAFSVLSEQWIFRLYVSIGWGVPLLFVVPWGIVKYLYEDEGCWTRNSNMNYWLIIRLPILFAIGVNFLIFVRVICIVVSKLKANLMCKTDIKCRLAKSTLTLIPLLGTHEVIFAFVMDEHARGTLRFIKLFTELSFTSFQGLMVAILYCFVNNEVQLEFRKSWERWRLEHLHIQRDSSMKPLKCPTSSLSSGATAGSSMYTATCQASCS
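Inverse agonism was detected as reduced cAMP-driven luciferase luminescence after 24 h compound treatment. The cells were HEK293 clones expressing constitutively active human GLP-1R with the reporter. Reporter-only and GPR119 cell lines served as counterscreen controls.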
ClpP mod: qHTS Assay for Activators of ClpP. ATP-dependent Clp protease proteolytic subunit (Bacillus subtilis (strain 168)), P80244. purified B. subtilis ClpP, FRET peptide cleavage, 20 min. Potency, µM (titrated, usually from 57.5 µM), for inactives: at the top dose activity change, negative = active. 1.9% of 340,000 active. AID 651965, 2013; active means well fitted falling curve with a large enough effect; inconclusive means small, poorly fitted or top-dose-only effect; inactive means no such curve, though single readings can be large or run the other way; further: the source files actives as falling curves though it sought activators and does not explain the sign; nearly all actives have a fitted effect of over 65% in size
Target sequence (P80244 whole entry, looked up): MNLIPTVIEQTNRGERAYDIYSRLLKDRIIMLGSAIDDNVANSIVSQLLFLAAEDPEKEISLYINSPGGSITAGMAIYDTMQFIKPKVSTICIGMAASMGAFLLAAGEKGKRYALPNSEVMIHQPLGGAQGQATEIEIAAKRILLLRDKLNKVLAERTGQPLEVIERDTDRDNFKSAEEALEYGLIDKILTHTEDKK
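ClpP 10 microg/mL final, pH 8 Tris/KCl buffer with BSA, glycerol, Tween-20; compound pinned in; FRET-FV substrate; RT 20 min; Ex320/Em430; ΔFRET vs ADEP 5.8 microM, DMSO, no enzyme.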
GLP1R cytotox: cytotoxicity counter-screen for GLP-1 receptor inverse agonists; Potency, µM (top dose mostly 38.3 µM), for the others: at the highest dose activity change, negative = inhibition, usual class: inhibitors; 0.13% of 410,000 active; HEK293 cAMP-luciferase reporter cells, luminescence, 24 h;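 further: loss of luciferase light is scored as toxicity; on the % scale 0 is the no-effect control and ±100 the full control effect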
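1536-well qHTS counterscreen of the MLSMR; 200 cells/uL, 12 h pre-incubation, 23 nL cpd, 24 h at 37 deg C 5% CO2, luciferase detection reagent, 12 min RT, luminescence. Inhibition = undesired.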
GLP-1R agonist: agonists of human GLP-1 receptor. 0.007% of 380,000 active. AID 624172. Potency, µM (top dose mostly 45.6 µM), without a hit: at the highest dose activation, actives largely listed as activators. HEK293 GLP-1R CRE-luciferase, luminescence, 4-6 h; cells express a hypersensitive GLP-1R form; further: % of control where 0% means no effect
Starred values were filed as active, the others as inactive; u = inconclusive; x = no result shown; [ ] = dose if it differs, or a comment. Unless noted, the call rests on the fitted dose curve; in most records, active means well fitted curve in the direction sought with a large enough effect; inconclusive means small, poorly fitted or top-dose-only effect, or another doubt; inactive means no such curve, though single readings can be large; an effect the other way counts as inactive or inconclusive. Potency means the concentration at half of the fitted maximal effect.

SMILES | GLP1R inv ag | ClpP mod | GLP1R cytotox | GLP-1R agonist
Cc1ccc(S(=O)(=O)NCc2ccc(C(=O)N3CCc4ccccc4C3)cc2)cc1 | u | 28µM* | 1% | -1%
CSc1cnc2c(=O)n(C)c(=O)[nH]c2n1 | 9% | 16µM* | 140% | -1%
COC(=O)c1ccc(C2C(C#N)=C(C)NC3=C2C(=O)CC(C)(C)C3)cc1 (stereo not drawn) | 14% | 22µM* | 137% | 0%
O=C1COc2ccc(-c3cc(-c4ccccc4)c4c(n3)-c3cc(Cl)ccc3OC4)cc2N1 | -2% | -7% | 1% | -3%
Cc1cccc(N(CC(=O)Nc2ccccc2C(F)(F)F)S(=O)(=O)c2ccccc2)c1C | 11µM* | -1% | 1% | -6%
Cc1ccc2[nH]cc(C(c3ccccc3)c3cccs3)c2c1 (stereo not drawn) | 10µM* | -5% | -13% | x
CCOC(=O)/C(=N\Nc1ccccc1Cl)N1CC(C)OC(C)C1 (stereo not drawn) | 5µM* | x | -20% | 21%
O=C(Cn1c(=O)n(Cc2ccc(C(=O)NCc3ccc4c(c3)OCO4)cc2)c(=O)c2ccccc21)Nc1cccc(Cl)c1 | 0% | u | -14% | 0%
O=C(c1ccccc1)c1cc([N+](=O)[O-])ccc1N1CCOCC1 | u | -6% | 11µM* | u
COc1ccc(S(=O)(=O)NCCS(=O)(=O)N2CCN(c3ccccc3)CC2)cc1OC | 7% | -1% | 1% | x
CC(C)Cn1c(=O)c2ccccc2n2c(CCC(=O)N3CCN(c4ccccc4)CC3)nnc12 | 0% | -1% | 0% | x
COCCN(CCOC)c1ncnc2c1c(-c1ccccc1)cn2-c1ccc(C)c(Cl)c1 | u | 28µM* | -5% | x
CCCCC/C=C/C/C=C/CCCCCCCC(=O)NC(C)c1ccccc1 (stereo not drawn) | x | x | x | 6%
Cc1ccc(C2CC(c3ccccc3)=NN2c2ccccc2)o1 (stereo not drawn) | u | 25µM* | 73% | 3%
c1ccc(-c2nc3c4ccccc4ccn3c2Cc2ccsc2)cc1 | u | u | -10% | 11%
CCOC(=O)c1oc2cc(C)cc(C)c2c1C | -2% | -9% | 4% | -1%
O=c1/c(=C/c2ccco2)sc2n1CN(c1cccc(Br)c1)CN=2 | -1% | -3% | 4% | 1%
CS(=O)(=O)c1ccc(C(=O)OCC(=O)Nc2ccc(OC(F)(F)F)cc2)cc1[N+](=O)[O-] | x | 1% | x | x
Cc1cc(Cl)ccc1NC(=S)NCc1ccccc1 | 11µM* | -1% | -7% | 3%
Cc1ccc(NC(=O)c2nc(S(C)(=O)=O)ncc2N(Cc2ccco2)Cc2ccccc2F)c(C)c1 | 5% | -7% | -3% | x
CCOC(=O)c1cccc(NC(=O)CCn2c(-c3ccc(F)cc3)cc(C(=O)OCC)c2C)c1 | 10µM* | -19% | -1% | x
COc1ccc(N2CC(NC(=O)C(=O)c3c(C)[nH]c4ccccc34)CC2=O)cc1 (stereo not drawn) | 0% | 0% | -1% | x
COC(=O)c1cc(-c2c(C)oc3cc(O)ccc3c2=O)c(C)o1 | 6% | 25µM* | 2% | -6%
Cc1ccccc1Nc1nn2c(=O)c3ccc(C(=O)NCC(C)c4ccccc4)cc3nc2s1 (stereo not drawn) | u | -6% | -13% | -8%
COc1ccc(CNC(=O)c2ccc3c(c2)N(Cc2ccccc2C)C(=O)c2ccccc2S3=O)cc1 (stereo not drawn) | -22% | -3% | 1% | x
SMILES | GLP1R inv ag | ClpP mod | GLP1R cytotox | GLP-1R agonist
CC1(C)Cc2c(cnn2-c2ccccc2)C(=O)/C1=N\NC(=O)c1ccncc1 | 0% | -2% | 49% | 4%
COCc1cc(C)nc(NCCc2ccccc2)c1C#N | u | 3.5µM* | 17% | 33%
CCCCCCCN(C(=O)CCl)c1cccc(C)c1 | u | -4% | 6%[1.53 µM] | -14%
COc1cc(/C=C/C(=O)OCC(=O)Nc2nnc(-c3ccccc3)o2)cc(OC)c1OC | 6% | 18µM* | 8% | -19%
O=C(c1ccco1)N1CCN(CC(O)COc2ccc(Br)cc2)CC1 (stereo not drawn) | u | x | -8% | 4%
CC(=O)N1/C(=C/c2ccc(N(C)C)cc2)C(=O)c2ccccc21 | 10µM* | 10% | u | -1%
O=S(=O)(c1ccccc1)c1nc(-c2cccs2)oc1NCC1CCCO1 (stereo not drawn) | -15% | 25µM* | 41% | 26%
CC1=CC(c2ccccc2)n2nc(N3C(=O)C4CC=CCC4C3=O)nc2N1 (stereo not drawn) | -1% | 2.2µM* | 79% | 1%
CCOC(=O)c1c(C)[nH]c(CCC(=O)NCc2cc(Br)ccc2OC)c1C | -20% | -3% | 16% | x
Cc1cc(Cl)cc(Cl)c1OCCOCCN(C)C | 11µM* | 1% | 0% | -14%
COc1ccc(COC(=O)c2ccc(Cl)c(S(=O)(=O)N3CC(C)OC(C)C3)c2)cc1 (stereo not drawn) | 8.9µM* | -1% | 5% | 4%
COC(=O)c1c(-c2ccc(Cl)cc2)noc1N1CCN(c2ccc(C)cc2C)CC1 | -1% | -4% | -4% | x
O=C(c1ccc(Cn2c(=O)[nH]c3ccccc3c2=O)cc1)N1CCN(c2ccc(Cl)cc2)CC1 | 11µM* | -25% | -7% | 2%
COc1cc(OC)cc(C(=O)Nc2ccc(Nc3ccccc3)cc2)c1 | 11µM* | 0% | -25% | 14%
O=[N+]([O-])c1ccccc1/C=C1\C=Cc2ccccc21 | x | 2% | x | x
CCc1ccc(NC(=S)N2CCN(c3cccc(OC)c3)CC2)cc1 | u | 1% | -9% | -7%
O=C(c1ccc(Br)cc1)c1cc([N+](=O)[O-])ccc1N1CCOCC1 | 1.4µM* | 2% | u | 24%
CCCc1cc(=O)oc2cc(C)cc(OCC(=O)Nc3ccccn3)c12 | 0% | 4% | -9% | 21%
CC(=O)Nc1ccc(NC(=S)NC(=O)c2ccc([N+](=O)[O-])cc2)cc1 | 2% | 6.3µM* | -3% | 2%
CCOc1ccccc1N(C)C(=O)Cn1cnc2sc(C)c(S(=O)(=O)N3CCC(C)CC3)c2c1=O | -2% | 0% | 0% | x
CCC/C=C/c1ccc(CN2C(CC(C)C)C(=O)N(Cc3cn(CCC4OCCO4)nn3)CCS2(=O)=O)cc1 (stereo not drawn) | u | -1% | -18% | -3%
CCOC(=O)N1CCN(C(=O)c2ccc3nc4ccc(Cl)cc4c(=O)n3c2)CC1 | 20% | 14µM* | 34% | -6%
COc1ccc2[nH]c(=O)c(CN(C(C)=O)C3CCCCC3)cc2c1 | 0% | 32µM* | 22% | 3%
Cc1ccc(-c2ocnc2C(=O)Nc2nc(C)cs2)cc1 | 2% | u | -7% | -1%
CCN1C(=O)C(CC(=O)NCCc2ccccc2)N(NC(=O)c2ccc(Br)cc2)C1=S (stereo not drawn) | 10µM* | 0% | -9% | -2%
